# Screening data from PubChem.
# An excerpt weighted towards active compounds, which were near 5.3% of everything screened.
# HP1b chromo inh: HP1-beta chromodomain-methylated histone interaction inhibition; 390,000 tested, 0.56% active; Potency, µM (series often up to 114 µM), inactives show at the top dose activity change, negative = inhibition, usual class: inhibitors; AlphaScreen HP1-beta / biotin-H3K9me3 peptide binding; AID 540317; further: potency means the concentration at half of the fitted maximal effect; nearly all actives have a fitted effect of over 70% in size
# Target sequence (P83916 whole entry, looked up): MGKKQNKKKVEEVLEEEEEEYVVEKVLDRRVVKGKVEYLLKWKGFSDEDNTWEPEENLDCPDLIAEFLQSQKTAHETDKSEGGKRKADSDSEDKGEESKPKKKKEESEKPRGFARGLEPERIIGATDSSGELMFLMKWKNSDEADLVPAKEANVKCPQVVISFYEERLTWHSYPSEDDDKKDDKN
#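 AlphaScreen: HP1-beta (50 nM) preformed 30 min with biotin-H3(1-18)K9me3 peptide (50 nM) in PBS pH 7.4, 0.01% Tween-20. Compound added for 30 min at RT, then streptavidin donor/nickel chelate acceptor beads (10 ug/mL) for 30 min.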
# BAZ2B inh: blocks human BAZ2B; Potency, µM (titrated, usually from 114 µM), for inactives: at the top dose activity change, negative = inhibition, hits mostly inhibitors; 360,000 tested, 4.4% active; AlphaScreen BAZ2B-H3K14Ac peptide displacement; Q9UIF8; further: potency means the concentration at half of the fitted maximal effect; on the % scale 0 is the no-effect control and ±100 the full control effect; nearly all actives have a fitted effect of over 60% in size
#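 In this displacement format the biotinylated H3(5-23) peptide acetylated at Lys14 serves as ligand at 50 nM, with BAZ2B at 50 nM in PBS pH 7.4 containing 0.01% Tween-20. Donor and acceptor beads are 10 ug/mL final.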
# CtBP-E1A inh: inhibitors of CtBP/E1A interaction; AlphaScreen GST-E1A/His-CtBP binding, 1536-well; stronger effect = lower value; activity change, % (test concentration not listed); 340,000 tested, 0.49% active; AID 651724; in the data active means activity change below about -65%; inconclusive means mostly about -30% to -63%; further: on the % scale 0 is the no-effect control and ±100 the full control effect
#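 GST-E1A and His-tagged CtBP (125 nM each as 5X stock) were preincubated with pin-transferred compound for 2 h at 37 °C in the dark, then glutathione donor and nickel acceptor beads were added for 1 h before AlphaScreen reading.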
# TDP1 block: inhibitors of human tyrosyl-DNA phosphodiesterase TDP1; recombinant TDP1, AlphaScreen DNA substrate cleavage; 350,000 tested, 0.28% active; Potency, µM (series often up to 130 µM), without a hit: at the top dose activity change, negative = inhibition, hits mostly inhibitors; Q9NUW8; further: potency means the concentration at half of the fitted maximal effect; on the % scale 0 is the no-effect control and ±100 the full control effect; nearly all actives have a fitted effect of over 40% in size
#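 AlphaScreen read-out: signal falls as enzyme removes the 3' tyrosine-FITC from a 5'-biotinylated DNA oligo (15 nM, 5 min, RT). Enzyme was E. coli-made recombinant Tdp1 at 1 nM, exposed to compound for 15 min beforehand; beads 10 ug/ml, 10 min.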
# Six1-Eya2 blk: inhibitors of human Six1/Eya2 interaction; Q15475+O00167; AlphaScreen GST-Six1/His-Eya2 binding, biochemical; stronger effect = lower value; activity change, % (test concentration not listed); 360,000 tested, 0.56% active; AID 651725; in the data active means activity change below about -65%; inconclusive means mostly about -30% to -63%; further: on the % scale 0 is the no-effect control and ±100 the full control effect
#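 GST-Six1 + His-Eya2 (5X stock: 250/500 nM); Tris pH 8.0, 300 mM NaCl, 0.05% BSA, 0.02% Tween 20; GSH donor/Ni acceptor beads; 1 h 37 °C dark; AlphaScreen readout.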
# JMJD2A Tudor: JMJD2A Tudor domain (human) inhibition. AlphaScreen JMJD2A-Tudor / H3K4me3 peptide binding. Potency, µM (highest dose often 114 µM), without a hit: at the highest dose activity change, negative = inhibition, most hits filed as inhibitors. O75164. 390,000 tested, 4.4% active; further: potency means the concentration at half of the fitted maximal effect; on the % scale 0 is the no-effect control and ±100 the full control effect; nearly all actives have a fitted effect of over 50% in size
# Numbers without * were called inactive; ? = inconclusive; . = not tested or not shown; ! = not confirmed by another sample; [ ] = dose if it differs, or a comment. Unless noted, the call rests on the fitted dose curve; in most records, active means well fitted inhibition curve with a large enough effect; inconclusive means small, poorly fitted or top-dose-only effect; inactive means no such curve, though single readings can be large or run the other way.
SMILES,HP1b chromo inh,BAZ2B inh,CtBP-E1A inh,TDP1 block,Six1-Eya2 blk,JMJD2A Tudor
Cc1cc(/C=N/NC(=O)c2cccs2)c(C)n1-c1ccccc1,0%,?,-13,8%,-13,?
CCOc1cc(C(=O)NCCc2csc3nc(-c4ccccc4F)nn23)cc(OCC)c1OCC,13%[57 µM],-1%,.,-1%,.,-19%
CCOc1ccc(-c2nc(C#N)c(N3CCCCCC3)o2)cc1,?,11µM*,-23,9%,?,35µM*
O=C(CCN1CCOCC1)N/N=C/c1cc(Br)cc(Br)c1O,28%,56µM*,-73*,2%,-83*,?
COc1ccc(N2CC(NC(=O)C3CC3)CC2=O)cc1OC (stereo unspecified),37%,1%,.,-5%,.,-1%
Cc1ccc2nc(-c3ccc(N)cc3)sc2c1S(=O)(=O)O,.,.,.,32µM*,.,.
Cc1ccccc1NC(=S)N(Cc1ccccn1)Cc1ccccc1Cl,47%,-24%,-3,4%,-8,-6%
COc1ccc(OC)c(-n2c(Cn3c(-c4ccccn4)nc4ccccc43)n[nH]c2=S)c1,?,?,.,3%,7,7.9µM*
CC1NC(=O)NC1CCCCC(=O)O (stereo unspecified),-19%,.,4,4%,3,0%[11.4 µM]
Cc1ccc2oc(C(=O)N(Cc3ccc(N(C)C)cc3)CC3CCCO3)c(C)c2c1 (stereo unspecified),?,11µM*,?,14%,?,50µM*
O=C(NCCCc1nc2ccccc2n1Cc1ccc(Cl)cc1)c1ccco1,45%,?,.,7%,.,-17%
O=C(O)C(Cc1ccccc1)N1C(=O)/C(=C/C=C/c2ccco2)SC1=S (stereo unspecified),10µM*,8.9µM*,5,.,?,10µM*
COc1ccc(Nc2cc(C(=O)NCCCN3CCOCC3)c3ccccc3n2)c(OC)c1,27%,-29%,-11,8%,-9,?
O=C(Nc1ncn[nH]1)c1cccc(F)c1,.,50µM*,-8,0%,-11,?
CCOc1cccc(-c2c(C(=O)N/N=C(\C)c3ccccn3)nnn2-c2nonc2N)c1,12%[57 µM],13µM*,.,0%,?,25µM*
O=C(COc1ccc(S(=O)(=O)N2CCc3ccccc32)cc1Cl)NCc1ccccn1,-1%,79µM*,-11,7%,-6,45µM*
CC1CCC2C(=O)N3C(CCC(C)C3c3ccc(-c4ccco4)cc3)C(=O)N2C1c1ccc(-c2ccco2)cc1 (stereo unspecified),.,.,.,3.5µM*,.,.
O=C(/C=C/c1ccccc1[N+](=O)[O-])c1ccccc1Br,?,32µM*,-9,3%,4,56µM*
COc1cc(/C=N/Nc2nc3ccccc3s2)cc([N+](=O)[O-])c1O,?,35µM*,.,?,-82*,40µM*
O=C(OCC#CCSc1nnc(-c2cccc3ccccc23)o1)c1csc2ccccc12,.,.,.,0%,.,9%
Cc1ccc(-c2nc3cc(Cl)ccc3o2)cc1NC(=O)COc1ccc(F)cc1,26%,-12%,.,-5%,.,-17%
COC(=O)c1cc2oc3ccccc3c2n1Cc1c(C)cc(C)cc1C,10%,-3%,.,2%,.,-31%
COc1cccc(CNC(=O)C2CCCN(c3nnc(-n4c(C)ccc4C)s3)C2)c1OC (stereo unspecified),5%,-31%,.,10%,.,-14%
Cc1cc(Cl)c(OCCCn2cncn2)c(Br)c1,60%,0%,5,3%,2,-10%
Nc1nnnn1/N=C/c1ccccc1OCc1ccc(Cl)cc1,24%,-1%,-7,2%,8,-9%
SMILES,HP1b chromo inh,BAZ2B inh,CtBP-E1A inh,TDP1 block,Six1-Eya2 blk,JMJD2A Tudor
CCOc1ccc(N/C(C)=C\C(=O)c2ccc3c(c2)OCCO3)cc1,-21%,25µM*,0,6%,-13,?
CC(Cc1c[nH]c2ccccc12)C(=O)NCc1ccco1 (stereo unspecified),?,50µM*,-7,.,-11,?
COc1ccc(/C(C)=N/N=C2/NC(=O)CC(C(=O)O)S2)cc1 (stereo unspecified),8%,-3%,-9,0%,12,45µM*
CC(=O)N1CCN(CC(=O)Nc2sccc2C#N)CC1,-12%,-26%,2,2%,16,56µM*
COc1cccc(OCC(O)CN2CCC(CN3C(=O)c4cccc5cccc(c45)C3=O)CC2)c1 (stereo unspecified),-7%,?,-23,-2%,-22,?
CC(C)c1ccc(Nc2c(-c3ccccc3O)nc3cnccn23)cc1,3%,?,.,6%,.,?
COc1ccc(CNC(=O)CN2N=C(c3ccc(Cl)cc3)CCC2=O)cc1,19%,-2%,.,3%,.,-11%
COC(=O)c1ccccc1NC(=S)N1CCN(c2ccc(OC)cc2)CC1,38%,.,.,5%,-2,56µM*
Cc1c(O)ccoc1=O,32%,-21%,8,3%,-1,28µM*
Cc1cccc(N2CCN(C(=O)Cc3c(C(=O)O)c(C)cn3C)CC2)c1C,-13%,-16%,.,4%,.,-21%
COc1ccccc1N(CC(=O)Nc1ccccc1F)S(C)(=O)=O,23%,1%,.,.,.,-2%
O=C(c1ccccc1Cl)n1nc(-c2ccco2)nc1NCc1cccs1,14%,-4%,.,-7%,.,-10%
Cc1ccc(Cn2cc(CCC(=O)O)c3ccccc32)cc1,14%,-25%,-65*,.,3,-2%
CS(=O)(=O)c1ccc(Sc2nc3ccccc3[nH]2)c([N+](=O)[O-])c1,-6%,?,-11,8%,-11,11µM*
COc1ccc(NC(=O)CN2CCN(CC(=O)Nc3ccc(OC)cc3)CC2)cc1,45%,-2%,3,8%,-1,6%
Cc1ccc2c(c1)C1C=CCC1C(C(=O)NCCCN1CCOCC1)N2 (stereo unspecified),8%,.,-8,.,0,?
Cc1nc2ccccc2c(=O)n1NC(=O)/C=C/c1ccccc1,25%,10%,-11,6%,0,-8%
O=C(COc1ccc(Cl)cc1)Nc1ncc([N+](=O)[O-])s1,26%,-24%,2,5%,0,-12%
CC1=[N+](C)c2c(ccc3cccnc23)C1(C)C,?,40µM*,0,12%,?,25µM*
CN(C)c1ccc(CNC(=O)c2sc3ncccc3c2-n2cccc2)cc1,?,18µM*,.,14%,.,28µM*
COc1ccc(OC)c(/C=N\NC(=O)c2cc3c(ccc4ccccc43)o2)c1,32%,-4%,-18,3%,-10,-6%
CN(C)c1cc2c(cc1NC(=O)c1ccccc1Cl)n(C)c(=O)n2C,17%,50µM*,5,5%,3,-13%
